Assay results published in PubChem BioAssay AID1508600 (Functional Genomics Laboratory (NCATS/FGL), 2020).
The whole screen tested about 53,000 sequences, of which about 3,700 (7%) were called active.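 How the source made its calls: active means gene knockdowns whose robust z-score for IL-1 alpha signal is at least 2 or at most -2, so actives lie on both sides; inactive means the rest.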 The entries come from a sample that favours actives as a whole.

assay: Components of the Cytosolic LPS Sensing Pathway: Gene Identification via Genome-wide siRNA Screen; details: RAW264.7 macrophages, IL-1a HTRF, actives lie on both sides, screened at 100 nM (by protocol), cells primed 5 h with Pam3CSK4 first;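 further: robust z of the log signal after scaling to non-targeting control siRNA wells of the plate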
In short: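 RAW264.7 mouse macrophages reverse-transfected with single siRNAs (100 nM final) for 48h, primed with Pam3CSK4 for 5 hours, then transfected with LipidA for 24 hour. Supernatant IL-1a read by HTRF; values normalized to negative-control median, log-transformed robust z-scores.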

z-score, active:
GGUCCAAUUACUGAAGGUUTT against Spaca7 2.09
GGUCAAAGUUAUGCAAUGUTT against Rp9 -2.02
GGUAUCUGUGCAAGGGCAATT against Defb5 2.07
CCCACUCUUUGUGUACUGATT against Olfr262 -2.1
GGCUUUUAAGUUCUUCCAGTT against Ptbp3 2.44
GGGAAAAUAUCAGCUCAAUTT against D930048N14Rik -2.63
GGAUGGAGGAAGACUCGAUTT against Etv6 2.14
GGUCGACAGAUCAAGCCUUTT against Psmb3 -2.18
GCACUUAUACUACUUAGUUTT against Abca8a 2.4
GGGUAUGGCAUAAAUGUCCTT against Zpbp -2.75
GCCAGGACAAUCUGACUAUTT against Napsa 3.48
GGGCUAGCAUCACAGUUUUTT against Tigd3 2.3
GGUAGAUCAUGGCCAUCCUTT against Ntf5 2.04
GCUCUUGGGAUGGACGAUATT against Hmgcs1 4.73
GGUGGUCAGGAAAUGAGUCTT against Lrch4 2.09
GGAGAGUGUGUUUUCAGGCTT against Bop1 3.08
GCCUCAACAUGAUCCCGAGTT against Ccdc172 -3.34
GUCACUGAAUUUCUCCUCUTT against Olfr104-ps -2.28
GGAAGGAAGCAGAGAGUUATT against Ndel1 2.92
GGCCUUGGUGAAAAUGCAGTT against Plaat1 -2.07
GCUUGUGCGAGUGUUGGAUTT against Has1 2.21
GCCCAACGUGGUGUACAUUTT against Gask1b 4.04
GGAUGGACCAUCAGCUUCATT against Olfr1152 -2.25

z-score, inactive:
GGCUAUGGCUUUUGUAUGUTT against Arpin -0.0747
GGAUGGAGCUACUGAAAUUTT against Dera 0.39
GGUUUCUGCCAUCCAUCAGTT against Zfa-ps -0.705
GGAAAGGAGAAGAGAAAUGTT against Scyl1 1.18
GCUUUCCGGAAUACGAGCUTT against Snapc3 -0.638
GCCCGUCGGAUAUAAGAUUTT against Cd247 -0.351
GGAAAUGCGCCAUGAGUUGTT against Soga3 -0.124
GGAAAACACGAGUUUCCCUTT against Arrdc4 1.56
CGAGCUAUACGGAAAAAAATT against Efcab12 -1.03
GGUCAAAGUGAUUGUGUGUTT against Cdh16 0.555
GGAUAAUUUAAACAUGGGATT against Cd276 -1.08
GGACUGUGUGUGCAAAGGUTT against Mt3 -0.176
GCUCAUCUUAUCCUCUAAGTT against Cts7 0.391
CCCUGUAGAAAUUCAAGCCTT against Lyrm4 0.38
CGAGAAUUACAGACACUUGTT against Noc4l 0.962
GCCAAGAAACAAUACUCAUTT against Olfr1352 0.694
GAACGGGUUACCAUGUGGUTT against Xkr9 0.546
GCAUGGGCAUAACCGAAAGTT against Rex2 -0.332
GCACAGACAUCUUUUGCCATT against Man2a2 -1
CCAAUUACGGAGAUUGGAATT against Tspan6 -0.803
CCACUCAAGAUCGAUACCUTT against Fgd1 0.167
GGACAAAUUUCUUUUCCUUTT against Atp10a -0.448
CCAUUGAAAUUUCCAUCUGTT against Baalc 0.115
GGAAGCUUCAGGAGUAUAUTT against Sdc2 -0.326
GGCUGUUACAAGAACGUAGTT against 5031434C07Rik -1.99
GGUUGUACUUGUUUUUCCUTT against Dtwd1 1.35
GGUAAAACAGGUAUGUCGCTT against Ramac 0.48
GGUAUCAAGGUGAAGUUGATT against Septin1 0.776
GCUGAAGUCUCUUCAAUGCTT against Trappc6b -0.71
GGAUUGCCCUGUGGACAAGTT against Nr4a1 0.963
GCAGUACAUAGGACAAUACTT against Ccdc97 0.0835
GGGUGUUCCAGAAGUAUCUTT against Lars2 -1.76
GGACAACACCCUGAUGAUATT against Vmn1r208 -1.07
GGCAGGUAUGGAUGUAUUGTT against Renbp -1.72
GGUUUUCUUUUCUUCUGCCTT against Aar2 -1.11
GCGGGACUUUAUCUCAUCCTT against Mfsd4b1 -0.815
CGGCUCACUAGCAGUGUCUTT against Ppm1b -0.209
GGUACUGGAUCAAAGAAACTT against Gm11992 -1.75
GGAAACUUCCCUUCCUAACTT against Snrpc -0.397
CGAUAAACUGGAUACCACUTT against Sntn 0.437
GCAGUGAAGUCCAAGUUAGTT against Pold3 -0.456
GCAAUACUUAUCCAUUGCGTT against Msx3 -0.42
GGAGUUAAUCAGUCAAAUGTT against Dclk2 0.754
GGUGUUGAAAUAAUUUCUCTT against Phospho2 -0.285
CCUUAGGCAUGGUCUGGACTT against Gal3st2 0.897
GAUGGACAGAAAUCAGGAGTT against Arap1 0.208
GGAAUUCACAUUUGACUGUTT against Irx3os 0.31
GGAAUACAAAUUCAAGAUCTT against Vamp5 -0.82
GGAACACCUACAGUAUAAATT against Cdc123 -0.39
GGAGGACGUAACUAAAUCATT against Napepld -0.934
GGCUACAGAAGCUACUAAATT against Akr1c6 1.23
GCACUAAGUCCCAUGUGUCTT against Trim11 -1.01
GCCAGAACCUGACUUAUAUTT against Mia2 -0.0793
CCUCAUUGAGUUUUGAAGATT against Dtd2 -0.329
GCGAGAGAUCCCUCUGAAATT against Pigs -0.284
GGACACAACAAGUCUUAUGTT against Prg2 -0.876
GCGCAAUAAGAUCUUCAUGTT against Ddx55 0.454
CCUAAUCUUCGUGCUUUACTT against Minpp1 1.4
GGAUCUUCAGGAAAACAGATT against Fam181b -0.955
GGAGCUACCUCUGGAUACATT against Tmem269 1.28
CCAAGUGACUUUAAGGAUGTT against Pcolce 0.759
GCAGAAGUAUUACUGGAUGTT against Olfr572 0.841
GCCUUUAUAGGAUUUCAAATT against Ppp2r5e 0.678
GGCUUUAGGAAGAUCCUUGTT against Ilf2 -0.538
GGUAAAAAAUGCUUUCAACTT against Olfr1008 0.696
CGAAAUUGUGAUGAUGAACTT against Mast1 -0.799
GCGAACAGUUGAAUAGAUUTT against Slc25a46 -0.108
CGGAUACAAUUUCUGACCGTT against Zdhhc23 -0.163
GGUUGUGAACAGUCCACCCTT against Ski 0.461
GGCAGAAUCAGUUGAAAUUTT against Terf2ip 0.917
CGAUGCUGAUGUAUCAAAGTT against Phkb 1.48
CGCACAUGAAGCCACAUAUTT against Plekhb1 -0.176
GGGCCAAUGAUGGACUUCCTT against Syp 0.33
CGAGUUCAAACCGUCCUCUTT against Sdhc 0.105
GCUAGUGCGCAUGUUUCUCTT against Rasgrp2 0.621
GCUUAAGGAUCCAUAAUGUTT against Musk 0.981
GGAUCUGUACAAGACUUAUTT against Olfr800 -0.011
GGAGUAUCGUUUAUUCAUUTT against Slc2a2 0.161
GGGACAUCAGAUUAUUCAUTT against Zfp87 1.43
GGUCUAUGUACUGUCCUGATT against Otop2 0.0413
GCUCGUGGCAUGUCUCUAUTT against Doc2g 0.379
GGAUAACCCUAAGUUUAUGTT against Clu 0.753
GAUACAGACCUUGCUCUUCTT against Olfr714 -0.421
GGCGGAUCUCUUGAGUGUUTT against Glyctk 0.213
